Measurements reported in the supplement of paper PMC10849652.
About 7,900 targets were measured; listed, in parts, are those with a hit and a random draw of the rest. About 0.6% of all pairs of compound and target were hits.

How the values were obtained:
Assay in all cases: log2 fold change, soluble protein after heating vs DMSO (PISA); higher = thermal stabilisation; K562 cells, 10 uM, 30 min; active = over 0.2 and 3.5 SD of the protein, either way, in both replicates (recomputed)
[1] = compound: CC1=C(C=C(C=C1)NC(=O)C2=CC(=CC=C2)C(C)(C)C#N)NC3=CC4=C(C=C3)N=CN(C4=O)C
Outline: (§1)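 K562 cells (2×10^6 cells/mL) were treated with 10 μM compound for 30 min, and aliquots were heated for 3 min over 48°C-58°C. Pooled aliquots were extracted in PBS with 0.5% NP-40 at 4°C, and the supernatant after 21,000xg for 90 min was measured by TMTpro 16plex LC-MS/MS with channel sums equalised. Reported thermal stability, relative to control samples and from duplicates, is a log2 fold change.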

[2] = compound: CC1=C(C=C(C=C1)NC(=O)C2=CC(=CC=C2)N(C)C)NC(=O)C3=CC=C(C=C3)O
Outline: as §1

[3] = compound: CC1=CC=C(C=C1)SC2=C3C=C(SC3=CN=C2)C(=O)N
Outline: as §1

[4] = compound: CC1=NC(=CC=C1)C2=C(N=C(N2)C(C)(C)C)C3=CC4=NC=CN=C4C=C3
Outline: as §1

Nexturastat A = compound: CCCCN(Cc1ccc(C(=O)NO)cc1)C(=O)Nc1ccccc1 [Nexturastat A]
Outline: as §1

vemurafenib = compound: CCCS(=O)(=O)Nc1ccc(F)c(C(=O)c2c[nH]c3ncc(-c4ccc(Cl)cc4)cc23)c1F [vemurafenib]
Outline: as §1

[5] = compound: CCCS(=O)(=O)Nc1ccc(F)c(C(=O)c2c[nH]c3ncc(Cl)cc23)c1F
Outline: as §1

[6] = compound: CCCc1cc(C)[nH]c(=O)c1CNC(=O)c1cc(-c2ccnc(N3CCN(C)CC3)c2)cc2c1cnn2C(C)C
Outline: as §1

givinostat = compound: CCN(CC)Cc1ccc2cc(COC(=O)Nc3ccc(C(=O)NO)cc3)ccc2c1 [givinostat]
Outline: as §1

barasertib = compound: CCN(CCCOc1ccc2c(Nc3cc(CC(=O)Nc4cccc(F)c4)[nH]n3)ncnc2c1)CCOP(=O)(O)O [barasertib]
Outline: as §1

[7] = compound: CC[C@@H]1C(=O)N(C)c2cnc(Nc3ccc(C(=O)NC4CCN(C)CC4)cc3OC)nc2N1C1CCCC1
Outline: as §1

volasertib = compound: CC[C@@H]1C(=O)N(C)c2cnc(Nc3ccc(C(=O)N[C@H]4CC[C@H](N5CCN(CC6CC6)CC5)CC4)cc3OC)nc2N1C(C)C [volasertib]
Outline: as §1

[8] = compound: CC[C@H](C)N1C=C(C2=C(C=C(C=C21)C3=CN=C(C=C3)N4CCNCC4)C(=O)NCC5=C(C=C(NC5=O)C)C)C
Outline: as §1

epoxomicin = compound: CC[C@H](C)[C@@H](C(=O)N[C@@H]([C@@H](C)O)C(=O)N[C@@H](CC(C)C)C(=O)[C@]1(CO1)C)NC(=O)[C@H]([C@@H](C)CC)N(C)C(=O)C [epoxomicin]
Outline: as §1

[9] = compound: CCn1c(C(=O)N(C2CC2)C2CC2)cc2c3c(ncn3C)c(Nc3cc(C)n(C)n3)nc21
Outline: as §1

[10] = compound: CCn1cc(-c2ccnc3[nH]c(-c4cccc(CN(C)C)c4)cc23)c(-c2ccc(NC(=O)N(C)C)cc2)n1
Outline: as §1

[11] = compound: CN(C)CC(=O)Nc1ccc2[nH]c(=O)c3ccccc3c2c1
Outline: as §1

rosiglitazone = compound: CN(CCOC1=CC=C(C=C1)C[C@H]2C(=O)NC(=O)S2)C3=CC=CC=N3 (racemic) [rosiglitazone]
Outline: as §1

[12] = compound: CN1C2=C(C3=C1C(=O)N(N=C3)CC4=CC(=CC=C4)N)SC(=C2)S(=O)C
Outline: as §1

[13] = compound: CN1CCC(CNc2ccc3ncc(-c4cccc(OC(F)(F)F)c4)n3n2)CC1
Outline: as §1

Measured: log2 fold change

ST3GAL2 (UniProt Q16842)
inactive: [1] 0.064 | [2] -0.054 | [3] -0.216 | [4] 0.066 | Nexturastat A -0.012 | vemurafenib -0.032 | [5] -0.013 | [6] 0.212 | givinostat 0.078 | barasertib 0.112 | [7] -0.28 | [8] -0.053 | epoxomicin -0.053 | [9] -0.038 | [10] 0.062 | [11] 0.005 | rosiglitazone 0.011 | [12] -0.071
active: volasertib -0.562 | [13] -0.474

STK4 (UniProt Q13043)
Chain of UniProt Q13043 (Q13043 whole entry, looked up): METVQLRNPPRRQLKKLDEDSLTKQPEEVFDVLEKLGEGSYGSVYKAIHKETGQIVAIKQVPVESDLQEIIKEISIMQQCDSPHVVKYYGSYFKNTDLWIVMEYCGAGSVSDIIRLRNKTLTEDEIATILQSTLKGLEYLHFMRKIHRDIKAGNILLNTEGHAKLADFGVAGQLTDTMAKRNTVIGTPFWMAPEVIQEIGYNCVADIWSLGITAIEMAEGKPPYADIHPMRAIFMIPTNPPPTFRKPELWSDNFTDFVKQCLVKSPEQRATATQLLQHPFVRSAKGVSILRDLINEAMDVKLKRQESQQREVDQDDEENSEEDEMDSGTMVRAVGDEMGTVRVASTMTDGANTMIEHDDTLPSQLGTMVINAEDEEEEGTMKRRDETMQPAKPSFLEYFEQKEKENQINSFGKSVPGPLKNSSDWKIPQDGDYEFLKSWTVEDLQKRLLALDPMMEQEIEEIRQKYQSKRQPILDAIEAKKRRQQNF
inactive: [1] -0.065 | [2] 0.018 | [3] -0.022 | [4] 0.007 | Nexturastat A 0.004 | vemurafenib -0.024 | [5] -0.014 | [6] 0.005 | givinostat -0.006 | barasertib 0.032 | [7] 0.024 | volasertib 0.006 | [8] 0.014 | epoxomicin 0.033 | [9] -0.029 | [10] -0.041 | [11] 0.013 | rosiglitazone 0.03 | [12] 0.004 | [13] -0.061

SQSTM1 (UniProt Q13501)
inactive: [1] 0.04 | [2] -0.065 | [3] -0.054 | [4] -0.012 | Nexturastat A 0.102 | vemurafenib 0.064 | [5] 0.047 | [6] 0.103 | givinostat -0.027 | barasertib 0.032 | [7] -0.09 | volasertib -0.204 | [8] 0.021 | epoxomicin -0.056 | [9] 0.041 | [10] -0.112 | [11] 0.042 | rosiglitazone 0.012 | [12] 0.043 | [13] -0.022

SRSF7 (UniProt Q16629)
Chain of UniProt Q16629 (Q16629 whole entry, looked up): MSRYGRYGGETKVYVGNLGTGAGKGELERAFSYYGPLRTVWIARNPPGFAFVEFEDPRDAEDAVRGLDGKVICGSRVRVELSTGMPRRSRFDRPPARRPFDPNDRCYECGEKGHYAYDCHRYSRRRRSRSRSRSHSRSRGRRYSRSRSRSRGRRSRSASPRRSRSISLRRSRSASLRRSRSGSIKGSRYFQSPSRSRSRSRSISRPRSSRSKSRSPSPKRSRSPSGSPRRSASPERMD
inactive: [1] 0 | [2] 0.025 | [3] -0.115 | [4] -0.112 | Nexturastat A 0.193 | vemurafenib -0.043 | [5] -0.088 | [6] 0.114 | givinostat 0.059 | barasertib -0.105 | [7] 0.18 | volasertib 0.215 | [8] -0.039 | epoxomicin -0.171 | [9] 0.03 | [10] 0.181 | [11] -0.085 | rosiglitazone -0.172 | [12] 0.218 | [13] 0.175

TM9SF4 (UniProt Q92544)
inactive: [1] 0.084 | [2] -0.022 | [3] 0.014 | [4] -0.012 | Nexturastat A -0.029 | vemurafenib 0.031 | [5] 0.073 | [6] 0.034 | givinostat 0.054 | barasertib 0.004 | [7] -0.225 | [8] 0.024 | epoxomicin -0.055 | [9] 0.035 | [10] 0.052 | [11] 0.001 | rosiglitazone 0.082 | [12] -0.05 | [13] -0.084
active: volasertib -0.484

SLC25A4 (UniProt P12235)
active: Nexturastat A -0.228
inactive: [1] 0.041 | [2] 0.029 | [3] 0.073 | [4] 0.017 | vemurafenib -0.028 | [5] -0.02 | [6] -0.032 | givinostat -0.049 | barasertib -0.009 | [7] -0.012 | volasertib 0.06 | [8] -0.024 | epoxomicin 0.009 | [9] 0.034 | [10] 0.037 | [11] -0.053 | rosiglitazone -0.001 | [12] -0.038 | [13] -0.001

TIMM29 (UniProt Q9BSF4)
inactive: [1] -0.007 | [2] -0.015 | [3] -0.023 | [4] -0.102 | Nexturastat A -0.037 | vemurafenib -0.031 | [5] 0.033 | [6] 0 | givinostat 0.014 | barasertib 0.004 | [7] 0.044 | volasertib -0.071 | [8] 0.019 | epoxomicin -0.013 | [9] 0.027 | [10] -0.035 | [11] 0 | rosiglitazone -0.016 | [12] -0.103 | [13] 0.062

TAX1BP1 (UniProt Q86VP1)
Chain of UniProt Q86VP1 (Q86VP1 whole entry, looked up): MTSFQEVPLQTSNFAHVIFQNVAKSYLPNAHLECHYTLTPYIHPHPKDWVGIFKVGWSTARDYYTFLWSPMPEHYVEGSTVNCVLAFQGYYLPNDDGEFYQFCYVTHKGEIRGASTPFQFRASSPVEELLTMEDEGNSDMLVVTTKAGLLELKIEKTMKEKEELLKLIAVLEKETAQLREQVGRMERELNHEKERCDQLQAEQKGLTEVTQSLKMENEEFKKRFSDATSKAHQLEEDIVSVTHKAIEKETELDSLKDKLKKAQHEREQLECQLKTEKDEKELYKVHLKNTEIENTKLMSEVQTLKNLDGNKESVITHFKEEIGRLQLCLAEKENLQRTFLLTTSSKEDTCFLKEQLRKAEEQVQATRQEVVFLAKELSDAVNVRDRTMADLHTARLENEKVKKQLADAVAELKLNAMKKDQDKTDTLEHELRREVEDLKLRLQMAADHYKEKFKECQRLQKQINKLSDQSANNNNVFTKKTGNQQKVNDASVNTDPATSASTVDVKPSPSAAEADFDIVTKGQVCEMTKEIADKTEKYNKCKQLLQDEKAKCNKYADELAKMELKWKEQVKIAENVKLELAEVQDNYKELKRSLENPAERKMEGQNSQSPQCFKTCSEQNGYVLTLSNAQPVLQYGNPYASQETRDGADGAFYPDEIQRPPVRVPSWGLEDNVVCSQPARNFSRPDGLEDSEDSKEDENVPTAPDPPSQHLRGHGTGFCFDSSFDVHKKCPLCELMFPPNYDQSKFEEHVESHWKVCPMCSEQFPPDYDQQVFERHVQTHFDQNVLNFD
active: volasertib -0.298
inactive: [1] 0.031 | [2] -0.005 | [3] -0.014 | [4] -0.026 | Nexturastat A -0.014 | vemurafenib -0.003 | [5] 0.011 | [6] -0.055 | givinostat -0.033 | barasertib -0.061 | [7] -0.144 | [8] -0.081 | epoxomicin -0.027 | [9] 0.055 | [10] -0.067 | [11] 0 | rosiglitazone -0.011 | [12] -0.001 | [13] 0.003

SURF2 (UniProt Q15527)
Chain of UniProt Q15527 (Q15527 whole entry, looked up): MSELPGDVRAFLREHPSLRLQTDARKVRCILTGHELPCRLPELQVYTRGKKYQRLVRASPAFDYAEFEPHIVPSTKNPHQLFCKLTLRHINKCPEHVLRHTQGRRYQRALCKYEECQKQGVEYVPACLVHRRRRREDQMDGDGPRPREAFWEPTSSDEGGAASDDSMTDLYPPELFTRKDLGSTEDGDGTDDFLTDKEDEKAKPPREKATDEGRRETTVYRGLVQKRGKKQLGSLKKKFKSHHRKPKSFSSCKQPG
inactive: [1] 0.022 | [2] -0.007 | [3] 0.035 | [4] -0.027 | Nexturastat A 0.033 | vemurafenib -0.037 | [5] -0.002 | [6] -0.029 | givinostat 0.013 | barasertib 0.035 | [7] -0.002 | volasertib -0.046 | [8] 0.014 | epoxomicin 0.04 | [9] -0.008 | [10] -0.078 | [11] 0.037 | rosiglitazone 0 | [12] -0.043 | [13] 0.024

SRPRB (UniProt Q9Y5M8)
Chain of UniProt Q9Y5M8 (Q9Y5M8 whole entry, looked up): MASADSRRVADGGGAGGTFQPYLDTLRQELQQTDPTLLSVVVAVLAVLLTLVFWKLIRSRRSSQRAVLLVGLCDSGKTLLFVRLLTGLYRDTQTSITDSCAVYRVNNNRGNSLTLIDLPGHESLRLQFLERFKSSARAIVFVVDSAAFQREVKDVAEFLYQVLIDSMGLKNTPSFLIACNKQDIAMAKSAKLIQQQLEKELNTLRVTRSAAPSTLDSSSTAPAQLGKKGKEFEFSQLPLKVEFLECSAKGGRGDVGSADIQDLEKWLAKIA
inactive: [1] 0.096 | [2] -0.051 | [3] 0.025 | [4] 0.092 | Nexturastat A -0.035 | vemurafenib 0.061 | [5] 0.073 | [6] 0.035 | givinostat -0.127 | barasertib 0.027 | [7] -0.141 | volasertib -0.048 | [8] 0.031 | epoxomicin 0.1 | [9] -0.046 | [10] -0.134 | [11] 0.042 | rosiglitazone 0.002 | [12] -0.05 | [13] 0.051

TJP2 isoform 7 (UniProt Q9UDY2)
Chain of UniProt Q9UDY2 (Q9UDY2 whole entry, looked up): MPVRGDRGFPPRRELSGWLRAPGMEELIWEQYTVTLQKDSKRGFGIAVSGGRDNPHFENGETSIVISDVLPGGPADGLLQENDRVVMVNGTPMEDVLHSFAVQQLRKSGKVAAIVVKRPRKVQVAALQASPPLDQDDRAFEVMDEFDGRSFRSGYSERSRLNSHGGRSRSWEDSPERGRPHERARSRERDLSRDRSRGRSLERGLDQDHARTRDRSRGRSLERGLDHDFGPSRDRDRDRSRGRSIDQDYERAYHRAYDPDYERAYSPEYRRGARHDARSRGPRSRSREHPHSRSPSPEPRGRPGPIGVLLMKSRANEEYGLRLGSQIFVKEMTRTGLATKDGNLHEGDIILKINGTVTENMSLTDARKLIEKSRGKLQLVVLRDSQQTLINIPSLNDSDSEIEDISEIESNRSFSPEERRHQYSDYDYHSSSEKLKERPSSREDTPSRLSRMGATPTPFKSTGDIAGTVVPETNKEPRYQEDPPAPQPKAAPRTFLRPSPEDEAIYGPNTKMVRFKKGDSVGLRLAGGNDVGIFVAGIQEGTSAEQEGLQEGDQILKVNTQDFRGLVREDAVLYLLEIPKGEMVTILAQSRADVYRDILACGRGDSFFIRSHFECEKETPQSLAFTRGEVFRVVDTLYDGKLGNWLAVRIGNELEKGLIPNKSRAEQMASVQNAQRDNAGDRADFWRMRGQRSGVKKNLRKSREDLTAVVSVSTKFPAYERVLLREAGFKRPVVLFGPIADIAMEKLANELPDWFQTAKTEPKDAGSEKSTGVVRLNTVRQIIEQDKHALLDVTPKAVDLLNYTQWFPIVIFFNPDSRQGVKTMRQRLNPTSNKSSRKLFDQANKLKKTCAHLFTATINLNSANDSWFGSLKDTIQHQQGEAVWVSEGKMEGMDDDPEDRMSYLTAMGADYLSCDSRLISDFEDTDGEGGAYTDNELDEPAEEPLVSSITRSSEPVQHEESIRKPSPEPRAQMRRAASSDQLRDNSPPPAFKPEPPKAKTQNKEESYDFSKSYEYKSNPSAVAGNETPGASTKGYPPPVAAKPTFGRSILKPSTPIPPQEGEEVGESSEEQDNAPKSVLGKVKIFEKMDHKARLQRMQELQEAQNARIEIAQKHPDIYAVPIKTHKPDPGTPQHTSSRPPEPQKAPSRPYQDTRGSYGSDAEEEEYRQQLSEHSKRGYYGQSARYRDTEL
inactive: [1] -0.017 | [2] -0.006 | [3] 0.007 | [4] -0.014 | Nexturastat A 0.048 | vemurafenib 0.09 | [5] 0.101 | [6] -0.194 | givinostat 0.071 | barasertib 0.102 | [7] -0.128 | volasertib -0.298 | [8] -0.018 | epoxomicin 0.01 | [9] -0.041 | [10] -0.083 | [11] 0.015 | rosiglitazone 0.07 | [12] -0.021 | [13] -0.094

SPART (UniProt Q8N0X7)
inactive: [1] 0.007 | [2] -0.027 | [3] 0.055 | [4] -0.014 | Nexturastat A 0.005 | vemurafenib -0.046 | [5] 0.088 | [6] -0.025 | givinostat 0.001 | barasertib 0.037 | [7] -0.031 | [8] -0.005 | epoxomicin -0.123 | [9] -0.015 | [10] 0.014 | [11] 0.069 | rosiglitazone 0.04 | [12] -0.035 | [13] -0.052
active: volasertib -0.224

SUPT16H (UniProt Q9Y5B9)
inactive: [1] 0.082 | [2] -0.081 | [3] 0.01 | [4] 0.102 | Nexturastat A -0.019 | vemurafenib 0.186 | [5] 0.093 | [6] 0.061 | givinostat 0.223 | barasertib 0.187 | [7] -0.426 | volasertib -0.363 | [8] 0.095 | epoxomicin 0.085 | [9] -0.108 | [10] -0.089 | [11] 0.285 | rosiglitazone 0.073 | [12] -0.02 | [13] -0.198

TAOK1 (UniProt Q7L7X3)
Chain of UniProt Q7L7X3 (Q7L7X3 whole entry, looked up): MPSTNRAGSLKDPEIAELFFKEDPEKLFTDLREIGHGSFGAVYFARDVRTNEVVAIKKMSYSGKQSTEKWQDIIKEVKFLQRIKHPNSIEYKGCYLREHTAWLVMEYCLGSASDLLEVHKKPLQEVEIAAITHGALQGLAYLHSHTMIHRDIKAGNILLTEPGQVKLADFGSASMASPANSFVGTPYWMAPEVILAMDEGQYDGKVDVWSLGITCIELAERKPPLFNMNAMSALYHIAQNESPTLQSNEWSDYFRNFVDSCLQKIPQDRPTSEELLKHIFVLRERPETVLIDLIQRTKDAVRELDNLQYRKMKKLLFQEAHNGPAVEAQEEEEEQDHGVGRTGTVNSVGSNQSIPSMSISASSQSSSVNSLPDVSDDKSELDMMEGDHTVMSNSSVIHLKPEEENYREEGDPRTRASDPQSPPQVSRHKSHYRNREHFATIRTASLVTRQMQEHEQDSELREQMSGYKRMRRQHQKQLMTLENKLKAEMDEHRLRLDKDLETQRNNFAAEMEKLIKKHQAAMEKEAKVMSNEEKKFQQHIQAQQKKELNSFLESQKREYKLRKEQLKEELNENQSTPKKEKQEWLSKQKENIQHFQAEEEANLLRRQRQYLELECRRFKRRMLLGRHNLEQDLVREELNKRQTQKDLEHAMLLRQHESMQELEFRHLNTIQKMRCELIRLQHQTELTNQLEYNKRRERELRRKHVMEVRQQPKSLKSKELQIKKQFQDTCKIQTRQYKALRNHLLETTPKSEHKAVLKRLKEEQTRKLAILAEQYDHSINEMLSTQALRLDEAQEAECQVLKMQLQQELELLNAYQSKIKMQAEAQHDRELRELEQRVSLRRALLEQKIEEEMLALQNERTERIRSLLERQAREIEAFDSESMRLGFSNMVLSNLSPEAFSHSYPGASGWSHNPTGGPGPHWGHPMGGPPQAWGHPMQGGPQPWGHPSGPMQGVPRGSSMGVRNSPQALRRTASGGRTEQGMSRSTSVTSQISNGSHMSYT
inactive: [1] -0.009 | [2] 0.007 | [3] -0.005 | [4] -0.013 | Nexturastat A 0.065 | vemurafenib 0.023 | [5] 0.011 | [6] -0.048 | givinostat 0.001 | barasertib 0.009 | [7] 0.03 | volasertib -0.019 | [8] 0.029 | epoxomicin -0.02 | [9] -0.008 | [10] -0.024 | [11] 0 | rosiglitazone 0.032 | [12] 0.017
active: [13] -0.262

SPAST (UniProt Q9UBP0)
Chain of UniProt Q9UBP0 (Q9UBP0 whole entry, looked up): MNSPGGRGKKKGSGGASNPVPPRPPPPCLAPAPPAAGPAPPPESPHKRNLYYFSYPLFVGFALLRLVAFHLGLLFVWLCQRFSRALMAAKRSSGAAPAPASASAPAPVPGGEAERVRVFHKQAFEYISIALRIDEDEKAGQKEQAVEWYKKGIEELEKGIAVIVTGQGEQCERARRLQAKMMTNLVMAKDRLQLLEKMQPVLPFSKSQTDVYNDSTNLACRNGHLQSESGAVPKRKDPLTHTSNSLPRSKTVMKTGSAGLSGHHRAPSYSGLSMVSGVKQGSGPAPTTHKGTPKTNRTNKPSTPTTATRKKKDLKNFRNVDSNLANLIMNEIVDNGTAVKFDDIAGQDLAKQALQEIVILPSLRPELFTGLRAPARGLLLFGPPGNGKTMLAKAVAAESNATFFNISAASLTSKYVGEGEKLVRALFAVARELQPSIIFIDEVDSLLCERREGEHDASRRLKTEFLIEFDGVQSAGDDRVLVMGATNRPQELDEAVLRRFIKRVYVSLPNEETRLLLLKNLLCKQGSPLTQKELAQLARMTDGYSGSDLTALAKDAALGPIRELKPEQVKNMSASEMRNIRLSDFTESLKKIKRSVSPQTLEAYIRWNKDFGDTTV
inactive: [1] -0.032 | [2] -0.05 | [3] 0.049 | [4] 0.029 | Nexturastat A -0.047 | vemurafenib 0.068 | [5] 0.021 | [6] 0.062 | givinostat 0.074 | barasertib 0.045 | [7] -0.128 | volasertib -0.242 | [8] 0.107 | epoxomicin 0.021 | [9] -0.077 | [10] 0.035 | [11] 0.079 | rosiglitazone 0.048 | [12] -0.046 | [13] -0.043

SREK1 isoform 2 (UniProt Q8WXA9)
inactive: [1] -0.335 | [2] -0.083 | [3] 0 | [4] 0.045 | Nexturastat A 0.108 | vemurafenib 0.019 | [5] 0.096 | [6] -0.069 | givinostat 0.062 | barasertib -0.057 | [7] -0.122 | volasertib -0.22 | [8] 0.037 | epoxomicin -0.021 | [9] 0.021 | [10] -0.098 | [11] -0.029 | rosiglitazone 0.015 | [12] 0.026 | [13] -0.035
